The values that follow come from PubChem BioAssay (EPA / NIEHS).

What all share (conditions): mRNA level, 48 h; actives raise or lower the signal
Read-out in assay [1]: DNA damage-inducible transcript 3 (DDIT3), DDIT3 (gene 1649)
Put plainly: LTEA_HepaRG_DDIT3: Life Technologies and Expression Analysis (LTEA) Assay for DNA damage-inducible transcript 3 (DDIT3) using HepaRG (AID 2283488). In short, it runs like this:
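qRT-PCR readout (Fluidigm TaqMan), housekeeping-normalized to ACTB, GAPDH, POLR2A. HepaRG cells, 48 h exposure, 8-point half-log series from 100 uM in 0.5% DMSO, duplicates. Gain or loss of signal fitted against DMSO baseline.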

Read-out in assay [2]: Pro-epidermal growth factor (Homo sapiens) (UniProt P01133)
Put plainly: LTEA_HepaRG_EGF: Life Technologies and Expression Analysis (LTEA) Assay for Epidermal growth factor (EGF) using HepaRG (AID 2283489). In outline: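 HepaRG cells (~100,000/well, 48 h pre-culture) exposed in duplicate for 48 h in serum-free induction medium to 8 half-log concentrations up to 100 uM in 0.5% DMSO. EGF mRNA by qRT-PCR, normalized to ACTB/GAPDH/POLR2A; bidirectional fit versus DMSO.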

Read-out in assay [3]: Early growth response protein 1 (EGR1) transcription factor, EGR1 (gene 1958)
Kind of assay: LTEA_HepaRG_EGR1: Life Technologies and Expression Analysis (LTEA) Assay for Early growth response protein 1 (EGR1) transcription factor using HepaRG (AID 2283490). In outline: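 EGR1 transcript levels quantified by qRT-PCR (Fluidigm arrays) against three housekeeping genes after 48 h chemical exposure of HepaRG cells. Eight-point half-log series topping at 100 uM, 0.5% DMSO vehicle, analyzed for gain or loss.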

Read-out in assay [4]: Ezrin (EZR), EZR (gene 7430)
Kind of assay: LTEA_HepaRG_EZR: Life Technologies and Expression Analysis (LTEA) Assay for Ezrin (EZR) using HepaRG (AID 2283491). In short, it runs like this: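 Gain or loss of EZR mRNA is scored relative to 0.5% DMSO in human HepaRG cultures treated 48 h with test chemicals in duplicate, eight half-log concentrations from 100 uM.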

Read-out in assay [5]: Cytochrome P450 3A7 (Homo sapiens) (UniProt P24462)
Kind of assay: LTEA_HepaRG_CYP3A7: Life Technologies and Expression Analysis (LTEA) Assay for CYP3A7 using HepaRG (AID 2283492). In outline: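 Differentiated HepaRG cells in serum-free induction medium exposed 48 h in duplicate to 8-point half-log series from 100 uM top in 0.5% DMSO. CYP3A7 mRNA by qRT-PCR, normalized to ACTB/GAPDH/POLR2A, bidirectional fit versus DMSO.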

Read-out in a further assay: CYP3A5 (gene 1577)
Kind of assay: LTEA_HepaRG_CYP3A5: Life Technologies and Expression Analysis (LTEA) Assay for CYP3A5 using HepaRG (AID 2283493). In short, it runs like this:
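qRT-PCR read-out: CYP3A5 transcript in HepaRG lysates, housekeeping-normalized (ACTB/GAPDH/POLR2A), fitted bidirectionally against 0.5% DMSO baseline. Exposure 48 h, eight half-log concentrations up to 100 uM, duplicates.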

Read-out in assay [6]: Fatty Acid-Binding Protein 1 (FABP1), FABP1 (gene 2168)
Kind of assay: LTEA_HepaRG_FABP1: Life Technologies and Expression Analysis (LTEA) Assay for Fatty Acid-Binding Protein 1 (FABP1) using HepaRG (AID 2283494). In short, it runs like this:
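FABP1 expression by TaqMan qRT-PCR, normalised to three housekeeping genes, in HepaRG cells after 48 h chemical treatment. Eight-point half-log series topping at 100 uM in 0.5% DMSO, duplicates; gain or loss fitted relative to vehicle.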

Read-out in assay [7]: Cytochrome P450 4A22 (Homo sapiens) (UniProt Q5TCH4)
Put plainly: LTEA_HepaRG_CYP4A22: Life Technologies and Expression Analysis (LTEA) Assay for Cytochrome P450 4A22 (CYP4A22) using HepaRG (AID 2283495). In short, it runs like this: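 Differentiated HepaRG cells in serum-free induction medium exposed 48 h in duplicate to eight half-log concentrations up to 100 uM in 0.5% DMSO. CYP4A22 mRNA quantified by TaqMan qRT-PCR, normalized to ACTB, GAPDH and POLR2A; bidirectional fit versus DMSO.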

Read-out in assay [8]: Cytochrome P450 7A1 (Homo sapiens) (UniProt P22680)
Put plainly: LTEA_HepaRG_CYP7A1: Life Technologies and Expression Analysis (LTEA) Assay for Cytochrome P450 7A1 (CYP7A1) using HepaRG (AID 2283496). In outline:
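Using 0.5% DMSO as vehicle and baseline, chemicals were tested in duplicate over an 8-point range from 100 uM on HepaRG cells for 48 h; qRT-PCR signals were normalised to ACTB, GAPDH and POLR2A.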

Read-out in assay [9]: Glutathione S-Transferase (GSTA2), GSTA2 (gene 2939)
Kind of assay: LTEA_HepaRG_GSTA2: Life Technologies and Expression Analysis (LTEA) Assay for Glutathione S-Transferase (GSTA2) using HepaRG (AID 2283497). In short, it runs like this:
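GSTA2 transcript levels came from Fluidigm TaqMan qRT-PCR normalized to three housekeeping genes, fitted in both directions against DMSO. HepaRG cultures received chemicals for 48 h in serum-free induction medium (0.5% DMSO), 8 half-log concentrations up to 100 uM, duplicate.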

Read-out in assay [10]: Glutamate-cysteine ligase catalytic (GCLC), GCLC (gene 2729)
Kind of assay: LTEA_HepaRG_GCLC: Life Technologies and Expression Analysis (LTEA) Assay for Glutamate-cysteine ligase catalytic (GCLC) using HepaRG (AID 2283498). In outline: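 Expression by TaqMan qRT-PCR, normalized to three housekeeping genes (ACTB, GAPDH, POLR2A), with up- or down-regulation fitted against DMSO. HepaRG cells dosed in duplicate for 48 h with 8 half-log concentrations up to 100 uM, vehicle 0.5% DMSO.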

Read-out in assay [11]: growth arrest and DNA damage 45 (GADD45G), GADD45G (gene 10912)
Kind of assay: LTEA_HepaRG_GADD45G: Life Technologies and Expression Analysis (LTEA) Assay for growth arrest and DNA damage 45 (GADD45G) using HepaRG (AID 2283499). In short, it runs like this:
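Differentiated human HepaRG cells, 48 h post-plating, exposed 48 h in serum-free induction medium to 8 half-log concentrations (top 100 uM, 0.5% DMSO) in duplicate. GADD45G mRNA measured by Fluidigm TaqMan qRT-PCR, normalized to ACTB, GAPDH, POLR2A; bidirectional fit versus DMSO.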

Read-out in assay [12]: Glutathione S-transferase M3 (GSTM3), GSTM3 (gene 2947)
Put plainly: LTEA_HepaRG_GSTM3: Life Technologies and Expression Analysis (LTEA) Assay for Glutathione S-transferase M3 (GSTM3) using HepaRG (AID 2283501). In short, it runs like this:
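Differentiated human HepaRG cells were exposed in duplicate for 48 h in serum-free induction medium, 8 points from 100 uM top in half-log steps, 0.5% DMSO. GSTM3 mRNA was measured by TaqMan qRT-PCR, normalized to ACTB, GAPDH and POLR2A; bidirectional fit versus DMSO.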

Read-out in assay [13]: Heat shock 70 kDa protein 1 (HSPA1A), gene 3303
Put plainly: LTEA_HepaRG_HSPA1A: Life Technologies and Expression Analysis (LTEA) Assay for Heat shock 70 kDa protein 1 (HSPA1A) using HepaRG (AID 2283502). In short, it runs like this: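 HepaRG, 48 h exposure, 8-pt half-log CRC from 100 uM in 0.5% DMSO, duplicates. Readout: TaqMan qRT-PCR of HSPA1A mRNA, housekeeping-normalized (ACTB/GAPDH/POLR2A). Bidirectional fit vs 0.5% DMSO baseline.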

Read-out in assay [14]: Hypoxia-inducible factor 1-alpha (Homo sapiens) (UniProt Q16665)
Kind of assay: LTEA_HepaRG_HIF1A: Life Technologies and Expression Analysis (LTEA) Assay for Hypoxia-inducible factor 1 (HIF1A) Trancription factor using HepaRG (AID 2283503). In short, it runs like this:
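Gain- or loss-of-signal HIF1A mRNA changes are fitted against a DMSO baseline. HepaRG cultures receive eight concentrations, highest 100 uM, for 48 h in serum-free induction medium with 0.5% DMSO.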

Read-out in assay [15]: 3-Hydroxy-3-Methylglutaryl-CoA Synthase 2 (HMGCS2), HMGCS2 (gene 3158)
Kind of assay: LTEA_HepaRG_HMGCS2: Life Technologies and Expression Analysis (LTEA) Assay for 3-Hydroxy-3-Methylglutaryl-CoA Synthase 2 (HMGCS2) using HepaRG (AID 2283504). In short, it runs like this: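 Human HepaRG cells in serum-free induction medium were exposed in duplicate for 48 h to 8-point half-log series from 100 uM top in 0.5% DMSO. HMGCS2 mRNA measured by TaqMan qRT-PCR, normalised to ACTB, GAPDH, POLR2A; bidirectional fit versus DMSO.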

Read-out in a further assay: HGF (gene 3082)
Kind of assay: LTEA_HepaRG_HGF: Life Technologies and Expression Analysis (LTEA) Assay for Hepatocyte Growth Facto (HGF) using HepaRG (AID 2283505). In outline: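 Differentiated HepaRG cells in serum-free induction medium exposed 48 h in duplicate, 8 half-log concentrations from 100 uM in 0.5% DMSO. HGF mRNA by qRT-PCR, normalised to ACTB, GAPDH, POLR2A; bidirectional fitting.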

Read-out in assay [16]: Insulin Like Growth Factor 1 (IGF1), IGF1 (gene 3479)
Put plainly: LTEA_HepaRG_IGF1: Life Technologies and Expression Analysis (LTEA) Assay for Insulin Like Growth Factor 1 (IGF1) using HepaRG (AID 2283506). In short, it runs like this: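 qRT-PCR readout of IGF1 mRNA, normalized to three housekeeping genes, after 48 h chemical exposure of HepaRG cells. Concentrations: 8-point half-log series, top 100 uM, 0.5% DMSO vehicle. Gain or loss fitted against DMSO baseline.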

Read-out in assay [17]: Intercellular Adhesion Molecule 1 (ICAM1), ICAM1 (gene 3383)
Kind of assay: LTEA_HepaRG_ICAM1: Life Technologies and Expression Analysis (LTEA) Assay for Intercellular Adhesion Molecule 1 (ICAM1) using HepaRG (AID 2283507). In short, it runs like this: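 Differentiated human HepaRG cells in serum-free induction medium exposed 48 h in duplicate to 8 half-log concentrations (top 100 uM, 0.5% DMSO). ICAM1 mRNA quantified by TaqMan qRT-PCR, normalized to ACTB, GAPDH and POLR2A; bidirectional fitting versus DMSO.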

Active and inactive are the calls of the source. Rule for the calls: active = hit-call score of the fitted dose curve at least 0.9, where 1 is the maximum; inactive = score below 0.9.

Chain of Cytochrome P450 3A7 (Homo sapiens) (P24462 whole entry, looked up): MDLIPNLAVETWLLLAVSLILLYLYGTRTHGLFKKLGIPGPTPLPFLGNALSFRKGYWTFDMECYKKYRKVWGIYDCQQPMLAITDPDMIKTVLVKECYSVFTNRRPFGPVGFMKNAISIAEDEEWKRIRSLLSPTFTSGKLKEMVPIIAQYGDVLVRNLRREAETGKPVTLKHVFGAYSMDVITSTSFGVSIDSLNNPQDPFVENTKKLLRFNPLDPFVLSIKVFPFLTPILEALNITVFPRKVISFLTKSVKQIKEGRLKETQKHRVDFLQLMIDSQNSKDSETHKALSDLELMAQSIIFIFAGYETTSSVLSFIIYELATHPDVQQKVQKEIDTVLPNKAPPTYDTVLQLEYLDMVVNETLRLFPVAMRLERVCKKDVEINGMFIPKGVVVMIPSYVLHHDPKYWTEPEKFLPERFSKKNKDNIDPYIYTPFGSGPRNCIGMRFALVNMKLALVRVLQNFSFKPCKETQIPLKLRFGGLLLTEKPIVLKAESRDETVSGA
Chain of Hypoxia-inducible factor 1-alpha (Homo sapiens) (Q16665 whole entry, looked up): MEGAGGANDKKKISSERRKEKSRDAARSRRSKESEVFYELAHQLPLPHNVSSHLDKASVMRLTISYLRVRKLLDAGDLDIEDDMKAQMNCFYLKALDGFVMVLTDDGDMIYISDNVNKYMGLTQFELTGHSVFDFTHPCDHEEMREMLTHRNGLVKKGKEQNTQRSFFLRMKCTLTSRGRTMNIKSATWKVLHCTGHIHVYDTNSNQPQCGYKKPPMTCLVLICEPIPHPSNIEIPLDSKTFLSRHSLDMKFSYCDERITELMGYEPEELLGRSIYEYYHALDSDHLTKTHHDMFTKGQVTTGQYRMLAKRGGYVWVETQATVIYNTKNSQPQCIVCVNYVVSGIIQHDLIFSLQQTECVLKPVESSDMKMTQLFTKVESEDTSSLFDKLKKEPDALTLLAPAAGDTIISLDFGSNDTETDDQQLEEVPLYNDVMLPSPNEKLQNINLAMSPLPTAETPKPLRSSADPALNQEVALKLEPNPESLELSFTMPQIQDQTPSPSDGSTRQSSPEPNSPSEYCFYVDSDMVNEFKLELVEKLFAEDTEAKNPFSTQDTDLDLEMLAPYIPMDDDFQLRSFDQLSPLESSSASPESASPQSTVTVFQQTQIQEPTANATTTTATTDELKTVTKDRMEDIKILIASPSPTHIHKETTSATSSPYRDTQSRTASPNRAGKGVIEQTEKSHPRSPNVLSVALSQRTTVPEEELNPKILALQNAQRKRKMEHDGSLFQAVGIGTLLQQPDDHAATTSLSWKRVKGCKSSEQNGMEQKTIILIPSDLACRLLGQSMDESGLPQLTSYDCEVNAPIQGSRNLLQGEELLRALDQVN

One may read the AC50 as the midpoint of the concentration-response curve, whichever way the signal moves. For `CC(=NC#N)N(C)Cc1ccc(Cl)nc1`, the call (in [1]; in [2]; in assay [3]; in assay [4]; with CYP3A5 (gene 1577); in assay [6]) was inactive. The compound was classed as inactive in assay [7], in assay [8], in assay [9], in assay [10], in assay [11] and in assay [12]. The compound was called inactive (in assay [13]; in assay [14]; in assay [15]; in the assay with HGF (gene 3082); in [16]; in assay [17]). In addition, the AC50 in assay [5] is 50 µM (active).

`CCCSP(=O)(OCC)Oc1ccc(Br)cc1Cl` (configuration not stated): the call (in assay [1]; in [2]; in assay [3]; in assay [4]; in assay [5]; in the assay with CYP3A5 (gene 1577)) was inactive. For the same compound, the outcome in assay [6], in [7], in assay [8], in [9], in [10] and in assay [11] was inactive. Besides, the result (in assay [14]; in [15]; with HGF (gene 3082); in assay [17]) was inactive.

`CSC1=N[C@@](C)(c2ccccc2)C(=O)N1Nc1ccccc1`: the AC50 in assay [1] is 28 µM (active); in assay [3], 31.9 µM (active); in assay [4] it was 13.1 µM (active); in [5], 25.6 µM (active); in assay [6], 53.8 µM (active); in assay [7], 30.6 µM (active). In addition, the AC50 in assay [9] is 33.9 µM (active); in assay [11], 13.5 µM (active); in [14], 77.1 µM (active); in [15], 35.3 µM (active); in [17] it was 34 µM (active). Moreover, the compound was classed as inactive (in assay [2]; with CYP3A5 (gene 1577); in [10]; with HGF (gene 3082)).

Turning to `CCCOc1nn(C(=O)NS(=O)(=O)c2ccccc2C(=O)OC)c(=O)n1C`, the result (in [1]; in [2]; in assay [3]; in [4]; in assay [5]; with CYP3A5 (gene 1577)) was inactive. In addition, the call in assay [6], in assay [7], in [9], in assay [10], in [11] and in assay [13] was inactive. In addition, the result (in [14]; in [15]; with HGF (gene 3082); in assay [16]; in [17]) was inactive.
